From PubChem BioAssay
MPTP inh: permeability transition pore inhibition. inhibition, % at 10 µM. isolated mouse mitochondria, Ca2+ swelling absorbance, 30 min. hit rate 1.4% among 360,000. AID 602449;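 active means inhibition of 50% or more, scaled per plate between neutral and stimulator controls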;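 further: 0% = DMSO wells given calcium and 100% = 1 mM EGTA wells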
NR3A LBD binder: NR3A (human) ligand-binding domain modulation | hit rate 2.5% among 340,000 | Tm shift relative to glycine control, % at 25 µM | NR3A LBD differential scanning fluorimetry, Tm shift; 0% = protein alone, 100% = glycine-bound protein;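 active means melting temperature shift of at least 10% of the positive control shift, at one fixed dose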
CRFBP-R2 block: CRF-BP/CRF-R2 complex antagonism. HEK293 CRF-R2/CRF-BP, CRF-induced calcium fluorescence. inhibition, % at 11.8 µM. hit rate 0.59% among 350,000. AID 588475;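 active means inhibition of the ligand-induced calcium signal above about 50% at the single tested concentration, limit read from the data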
ANO1 block: inhibitors of mouse TMEM16A calcium-activated chloride channel | Q8BHY3 | HEK293 TMEM16A/YFP iodide influx fluorescence, ionomycin | normalized B-score (activity score, 25-100; higher = stronger inhibition) at 10 µM | hit rate 1.2% among 310,000;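 active means ratio plate-corrected score three or more library SD toward inhibition, starting fluorescence score within five deviations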;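 further: score derived from kinetic fluorescence span divided by baseline fluorescence per well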
Target sequence (Q8BHY3 whole entry, looked up): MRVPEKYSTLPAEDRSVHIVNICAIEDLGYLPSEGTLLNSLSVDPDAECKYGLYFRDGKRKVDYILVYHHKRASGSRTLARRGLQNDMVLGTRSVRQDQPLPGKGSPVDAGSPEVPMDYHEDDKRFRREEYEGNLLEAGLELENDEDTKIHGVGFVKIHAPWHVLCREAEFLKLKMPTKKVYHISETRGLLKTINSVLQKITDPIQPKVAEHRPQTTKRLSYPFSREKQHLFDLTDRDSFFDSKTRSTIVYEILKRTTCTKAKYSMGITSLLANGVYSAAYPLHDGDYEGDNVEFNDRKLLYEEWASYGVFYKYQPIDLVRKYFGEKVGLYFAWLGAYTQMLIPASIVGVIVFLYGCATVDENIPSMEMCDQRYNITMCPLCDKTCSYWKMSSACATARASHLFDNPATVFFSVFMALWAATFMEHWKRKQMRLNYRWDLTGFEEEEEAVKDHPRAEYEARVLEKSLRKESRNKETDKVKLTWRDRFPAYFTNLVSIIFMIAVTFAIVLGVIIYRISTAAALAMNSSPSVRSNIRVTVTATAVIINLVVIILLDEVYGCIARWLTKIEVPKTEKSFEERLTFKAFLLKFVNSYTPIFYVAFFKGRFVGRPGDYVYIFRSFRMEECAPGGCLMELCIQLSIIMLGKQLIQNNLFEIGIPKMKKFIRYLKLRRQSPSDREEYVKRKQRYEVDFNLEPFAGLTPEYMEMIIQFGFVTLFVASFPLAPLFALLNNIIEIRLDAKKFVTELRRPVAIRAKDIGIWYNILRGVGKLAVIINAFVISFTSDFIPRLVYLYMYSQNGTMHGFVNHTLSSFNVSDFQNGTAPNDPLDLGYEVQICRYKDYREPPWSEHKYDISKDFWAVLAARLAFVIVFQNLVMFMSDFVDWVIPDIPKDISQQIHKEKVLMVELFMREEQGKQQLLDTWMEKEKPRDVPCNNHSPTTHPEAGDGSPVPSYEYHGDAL
CRFR2-BP ag: CRF-BP/CRF-R2 complex agonism | HEK293 CRF-R2/CRF-BP, calcium dye fluorescence (FLIPR); percent of saturating CRF peptide response | activation, % at 13.2 µM | hit rate 0.46% among 350,000;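 active means activation of at least 50%, plus an integration ratio under a set limit after plate pattern correction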;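 further: plate controls were neutral control wells without compound for no effect and CRF at EC100 for full effect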
TMEM16A act: activates or potentiates the mouse TMEM16A chloride channel. Q8BHY3. B-score at 10 µM. hit rate 0.3% among 340,000. HEK293 TMEM16A/YFP-H148Q/I152L, iodide quench fluorescence; stronger effect = lower value;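 active means fluorescence-ratio B-score plate-corrected deviation score at least 3 library SD below zero, with starting fluorescence score within 5 deviations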;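 further: channel opened by trigger with iodide after compound preincubation; score built on the fluorescence ratio of max minus min over baseline; more negative score means more quench and so TMEM16A activation or potentiation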
Numbers without * were called inactive; i = inactive; nt = no result given. An excerpt weighted towards active compounds, which were near 5.1% of everything screened.

SMILES | MPTP inh | NR3A LBD binder | CRFBP-R2 block | ANO1 block | CRFR2-BP ag | TMEM16A act
CC(=O)Nc1ccc2nc(NC(=O)c3cccs3)sc2c1 | 1.7 | 6.6 | 18.5 | i | -3.4 | i
CC(=O)Oc1ccc2c(c1)O/C(=C\c1ccncc1)C2=O | 0.8 | -1.1 | -67.3 | i | 126.6* | i
O=C(Nc1ccc(S(=O)(=O)NC2=NCCCCC2)cc1)c1ccc(Cl)c([N+](=O)[O-])c1 | -2.2 | -3.0 | 18.5 | nt | -1.5 | i
O=C(O)c1cccc(NC(=O)c2cccc(S(=O)(=O)Nc3cccc([N+](=O)[O-])c3)c2)c1 | -0.8 | -3.0 | 1.0 | i | 1.2 | i
C=C[C@@H]1c2cc(C)ccc2N(S(=O)(=O)c2ccc(C)cc2)[C@H](c2ccc(OC(C)=O)cc2)C1(C#N)C#N | 0.8 | -1.2 | 4.0 | nt | 0.3 | i
COc1ccc(C2CC(=O)c3c(C)nc(N4CCN(c5ccccc5)CC4)nc3C2)cc1 (stereo unspecified) | 2.9 | 727.0* | 14.2 | i | 0.1 | i
CN(Cc1cccc(Cl)c1)C(=O)C1CCC(=O)N(C2CC2)C1 (stereo unspecified) | 0.6 | 0.2 | 80.6* | i | 0.0 | i
CCOC(=O)c1sc(=S)n(Cc2ccccc2)c1C | -3.4 | 13.5* | 11.4 | i | 0.1 | i
Cc1ccc(Nc2c(O)nc[nH]c2=O)cc1 | 0.5 | -1.3 | 73.5* | nt | -1.1 | i
N#Cc1c(-c2ccccc2)nc(-c2ccncc2)[nH]c1=O | 0.3 | -1.8 | -2.3 | i | -0.8 | i
CCCCCCCCCCCCN1[C@@H](CC(=O)O)c2cc(C(F)(F)F)ccc2S1(=O)=O | 14.0 | -3.4 | -1.1 | 100* | 6.4 | i
CCOP(=O)(c1ccc(N(C)C)cc1)C(O)c1ccccc1F (stereo unspecified) | 0.7 | -1.0 | 9.7 | i | -0.5 | nt
Cc1ccc(S(=O)(=O)N2CCC3(CC2)OCCN3S(=O)(=O)c2cccs2)cc1 | -1.4 | 4.4 | -5.0 | i | 0.7 | i
CC(C)=CCC12Oc3cc(O)ccc3C1(O)Oc1cc3c(c(O)c1C2=O)C=CC(C)(C)O3 (stereo unspecified) | nt | 12.3* | 11.1 | i | 0.1 | nt
Cc1ccc(S(=O)(=O)N2c3ccccc3OCC2C(C)(C)C)cc1 (stereo unspecified) | 1.4 | 4.0 | 90.3* | i | 3.8 | i
COc1ccc(/C=N/Nc2nonc2N)cc1 | -0.4 | 17.3* | 6.4 | i | -0.8 | i
CC[C@]12c3[nH]c4ccc(OC)cc4c3CCN1C(=O)C(CC(=O)NCCCOC)C[C@@H]2C(=O)N1CCN(C(=O)c2ccco2)CC1 (stereo partly specified) | 2.4 | 0.8 | 53.3* | nt | 0.0 | i
CCOC(=O)C1=C(C)OC(N)=C(C#N)C1c1ccsc1 (stereo unspecified) | -2.7 | 11.1* | 6.3 | i | -0.4 | i
CCN1CCN(CC(=O)N2N=CCC2c2ccccc2)CC1 (stereo unspecified) | 3.9 | 0.2 | 69.7* | i | 0.6 | i
Cc1ccc(-c2nn(C)c(=O)c3ccccc23)cc1CO | 2.4 | -1.4 | 68.7* | i | -2.6 | i
CCOc1ccccc1NC(=O)C(OC(=O)c1ccccc1NS(=O)(=O)c1cccs1)c1ccccc1 (stereo unspecified) | 0.4 | 0.3 | -8.2 | i | 1.0 | i
COCCOC(=O)c1c(C)oc2ccc(NS(=O)(=O)c3ccccc3)cc12 | 2.9 | -1.3 | 3.6 | i | -0.3 | i
Cc1cc(N2CCCC2)c(F)cc1/C=C\[N+](=O)[O-] | -0.9 | 1.6 | -74.2 | nt | 120.5* | i
Cc1ccc(-c2ccc(SCC(=O)NCC3CCCO3)nn2)cc1 (stereo unspecified) | -0.3 | -1.8 | 83.4* | i | -0.1 | i
Cc1ccc(CNC(=O)C2CCN(S(=O)(=O)c3ccc(Br)s3)CC2)cc1 | 1.0 | -13.1 | -9.2 | i | 0.4 | i
SMILES | MPTP inh | NR3A LBD binder | CRFBP-R2 block | ANO1 block | CRFR2-BP ag | TMEM16A act
O=C(O)Cc1ccc(NC(=O)c2ccc3c(c2)C(=O)N(CC2CCCO2)C3=O)cc1 (stereo unspecified) | -1.3 | 11.1* | -5.9 | i | 0.2 | i
O=C(NCc1cccc(F)c1)C1CCC(=O)N(C2CCCC2)C1 (stereo unspecified) | 0.8 | 1.4 | 3.1 | i | -0.4 | i
Cc1ccc(SCCNC(=O)/C=C/c2ccccc2Cl)cc1 | 41.8 | 0.4 | 1.2 | 25* | 3.0 | i
COc1ccc(CNC(=O)CN(C(=O)c2csnn2)c2cccc3ccccc23)cc1 | -0.3 | 3.3 | -7.7 | i | 0.6 | i
CC[C@@H]1Cc2[nH][nH]c(=O)c2[C@@H](c2ccc(Cl)cc2)O1 | -0.9 | nt | nt | nt | nt | nt
COC(=O)c1sc(NC(=O)c2ccc3c(c2)OCO3)c(C#N)c1C | -1.0 | 1.4 | 2.6 | nt | -0.3 | i
O=C(c1ccc(Br)cc1)N(Cc1ccco1)C1CCS(=O)(=O)C1 (stereo unspecified) | -2.8 | -1.2 | -2.7 | i | -0.6 | i
COc1cc(NC(=O)COc2cc(C)cc3oc(=O)cc(C)c23)cc(OC)c1OC | 2.5 | nt | 6.6 | nt | -2.0 | nt
COc1ccc(S(=O)(=O)N2CCCC(C(=O)NCc3ccncc3)C2)cc1 (stereo unspecified) | -1.2 | 2.0 | 55.8* | i | -3.2 | i
Cc1ccc(S(=O)(=O)N2CCCCC2C)cc1[N+](=O)[O-] (stereo unspecified) | -0.8 | -0.2 | 21.3 | i | 0.3 | i
CN1Cc2sc(NC(=S)NC(=O)c3ccccc3)c(C#N)c2CC1(C)C | nt | 0.5 | -70.1 | i | 93.1* | i
O=C(Nc1ccc2oc(-c3ccc4ccccc4c3)nc2c1)c1ccc2c(c1)OCCO2 | 2.6 | 10.2* | 14.1 | i | 1.1 | i
CNC(=O)c1[nH]cnc1C(=O)Nc1ccc(Cl)cc1 | 0.3 | 2.5 | 15.6 | i | 4.6 | i
Cc1cc(NC(=O)CSc2nc(-c3ccc(Cl)cc3)cs2)no1 | 5.4 | -1.2 | -10.3 | i | -1.7 | i
O=C(NCc1ccccc1Cl)c1ccc2nc([C@@H]3O[C@H](CO)[C@H](O)[C@H](O)[C@H]3O)[nH]c2c1 | -1.9 | nt | nt | nt | nt | nt
COc1ccc(OC)c(NC(=O)CSc2nnc(C3CCCCC3)n2N)c1 | 1.2 | 14.1* | 6.8 | i | -2.2 | i
CC(C)n1nc(C(=O)Nc2ccc3c(c2)OCO3)c2ccccc2c1=O | -0.8 | 1.5 | 7.7 | nt | -1.1 | i
CC12CCC(C(S(=O)(=O)Nc3ccccc3)C1=O)C2(C)C (stereo unspecified) | -0.6 | -5.9 | -1.6 | nt | -2.6 | i
